Assay results taken from PubChem BioAssay (NCI).
Compounds without any hit were thinned out: in the full panel of roughly 79,000, 15% have a hit. No stated cut-off is given here; in the data, active means growth inhibition above about 70%; inactive means the rest.

What was measured:
[1] = NCI Yeast Anticancer Drug Screen. Data for the rad50 strain (AID 155);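 further: 0% = growth of vehicle-only cultures of the same strain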; conditions: S. cerevisiae rad50 strain growth inhibition; at 50.0 µM; hits give high values
Outline: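 Inhibition values express reduced yeast growth in compound-treated cultures relative to vehicle-treated controls.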

[2] = NCI Yeast Anticancer Drug Screen. Data for the mec2-1 strain (AID 157); conditions: S. cerevisiae mec2-1 strain, at 50.0 µM, hits give high values
Outline: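 Each compound was tested on mec2-1 yeast, a strain altered in DNA damage repair or cell cycle control. Growth inhibition is reported relative to vehicle.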

[3] = NCI Yeast Anticancer Drug Screen. Data for the sgs1 mgt1 strain (AID 161);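 further: 0% = growth of cultures given vehicle only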; conditions: S. cerevisiae sgs1 mgt1 strain, at 50.0 µM, hits give high values
Outline: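 Mutant yeast exposed to compound; growth scored against vehicle-only wells.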

[4] = NCI Yeast Anticancer Drug Screen. Data for the cln2 rad14 strain (AID 165);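 further: 0% = growth equal to vehicle treated cultures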; conditions: S. cerevisiae cln2 rad14 strain, at 50.0 µM, hits give high values
Outline: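 Test compounds were added to cln2 rad14 yeast cultures; inhibition of growth was then determined by comparison with vehicle treatment.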

[5] = NCI Yeast Anticancer Drug Screen. Data for the bub3 strain (AID 167); conditions: S. cerevisiae bub3 mutant strain, at 50.0 µM, hits give high values
Outline: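 Steps: expose the mutant yeast strain to compound; grow alongside vehicle-treated cultures; measure growth; express inhibition against the vehicle cultures.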

[6] = NCI Yeast Anticancer Drug Screen. Data for the mlh1 rad18 strain (AID 175); conditions: S. cerevisiae mlh1 rad18 strain growth inhibition; at 50.0 µM; hits give high values
Outline: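 Inhibition values reflect reduced growth of mutant yeast versus vehicle-treated controls following compound exposure; the mutations affect DNA damage repair.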

Measured: growth inhibition

O=C(O)CS(=O)(=O)O
inactive: [1] 11.2% | [2] 0.45% | [3] -4.3% | [4] 5.3% | [5] 0.75% | [6] 5.55%

CC1=C(c2cc(C(=O)Nc3cc(C)ccc3C)nc(N)n2)Sc2ccccc2N1
inactive: [1] 5.25% | [2] -10.8% | [3] -25.8% | [4] -18.1% | [5] -13.1% | [6] -10.8%

CSc1nnc2c3ccccc3ccn12
inactive: [1] 4.9% | [2] 11.6% | [3] -2.25% | [4] -3.3% | [5] -14.1% | [6] 52.5%

COC(=O)Cc1nn2c(nc1=O)sc1ccc3ccccc3c12
inactive: [1] -16.7% | [2] -3.05% | [3] 3.3% | [4] 1.25% | [5] -3.8% | [6] -17.2%

C/C(=N\NC(=O)/C(C#N)=C\c1ccc(N(CCC#N)CCC#N)cc1)c1ccccc1
inactive: [1] 0.2% | [2] -14.2% | [3] -20.5% | [4] -6.9% | [5] -7.4% | [6] -1.95%

COc1ccc(-c2cc(-c3ccco3)c(C#N)c(=S)n2C2OC(COC(C)=O)C(OC(C)=O)C(OC(C)=O)C2OC(C)=O)cc1 (stereo unspecified)
inactive: [1] 19.6% | [2] -4.25% | [3] 12.7% | [4] -2.75% | [5] 4.25% | [6] 34.2%

CC(C)CC(NC(=O)CN)C(=O)O (stereo unspecified)
inactive: [1] -1.85% | [2] 2.4% | [3] -1.1% | [4] -7.2% | [5] -6% | [6] -0.85%

CC(=O)NCc1cccc([N+](=O)[O-])c1
inactive: [1] 18.4% | [2] -12.9% | [3] 27.3% | [4] 2.45% | [5] 17.7% | [6] 13.2%

COc1ccc(CC(=O)O)cc1OC
inactive: [1] 23.9% | [2] 0.55% | [3] 17.6% | [4] -24.4% | [5] -5.95% | [6] 23.9%

NC(=O)c1ccc2c(c1)-c1nc-2nc2[n-]c(nc3nc(nc4[n-]c(n1)c1ccc(C(N)=O)cc41)-c1ccc(C(N)=O)cc1-3)c1ccc(C(N)=O)cc21.[Co+2]
inactive: [1] -7.55% | [2] 4.65% | [3] 1.8% | [4] 29.2% | [5] 35% | [6] 4.35%

COc1ccc(C(=O)OC2CCCC2)cc1
inactive: [1] 45.8% | [2] 6.95% | [3] 39.5% | [4] -9.5% | [5] 9.6% | [6] 24.7%

O=C(c1ccc([N+](=O)[O-])cc1)c1cc2ccccc2oc1=O
inactive: [1] -12.1% | [2] -8.5% | [3] -9.85% | [4] -73% | [5] -18.4% | [6] -9%

COC1CC(OC2C(C)OC(OC3C(C)OC(OC4C(C)OC(O[C@H]5CC[C@@]6(C)C(=CC[C@]7(O)[C@@H]6C[C@@H](OC(=O)/C=C/c6ccccc6)[C@@]6(C)[C@]7(O)CC[C@@]6(O)C(C)=O)C5)CC4OC)CC3OC)CC2OC)OC(C)C1O (stereo partly specified)
inactive: [1] 31% | [2] 19.2% | [3] 5.35% | [4] 25.9% | [5] 7.15% | [6] -27.6%

CC1=Nc2cc(C)c(C)cc2NC(=O)C1
inactive: [1] -16.8% | [2] -43.9% | [3] -6.1% | [4] 20.4% | [5] -21.9% | [6] -1.7%

CC(C)(c1ccc(O)c(Cl)c1)c1cc(Cl)c(O)c(S(=O)(=O)O)c1
inactive: [1] 10.8% | [2] 4.8% | [3] 27.2% | [4] 22.3% | [5] 1.15% | [6] -11.2%

CCOC(=O)N1CN(C(=O)OCC)CN(C(=O)OCC)C1
inactive: [1] 15.7% | [2] 19.5% | [3] 9.45% | [4] -7.6% | [5] 29.4% | [6] -5.45%

CC(=O)/C=C/N(C)c1ccc(O)cc1
inactive: [1] 40.6% | [2] 2.3% | [3] -6.45% | [4] 9.3% | [5] 5.55% | [6] -26.2%

O=C1C2C3C=CC(C3)C2C(=O)N1c1ncc([N+](=O)[O-])s1 (stereo unspecified)
inactive: [1] 17.8% | [2] -6.85% | [3] 26.9% | [4] -57.9% | [5] -14.2% | [6] 12.3%

CCCCN(CCCC)CC(O)c1cc(-c2c(Cl)cccc2Cl)nc2c(Cl)cc(Cl)cc12 (stereo unspecified)
inactive: [1] 53.3% | [2] 55.3% | [3] 55% | [4] 13.8% | [5] 20.8% | [6] 64.1%

N#C/C(C(N)=O)=C1\CCCc2sccc21
inactive: [1] -13.3% | [2] 5.9% | [3] -6.3% | [4] -30.1% | [5] -4.75% | [6] 3.4%

CC1CN=C(N(Cc2ccccc2)C(=O)Nc2ccc(Cl)c(Cl)c2)S1 (stereo unspecified)
inactive: [1] -4.25% | [2] 27.9% | [3] -0.35% | [4] 26.7% | [5] -0.65% | [6] 0.35%

O=C1c2ccccc2C(=O)N1CNc1cccc(NCN2C(=O)c3ccccc3C2=O)n1
inactive: [1] -35.8% | [2] -22.1% | [3] -23.1% | [4] 13.4% | [5] -6.5% | [6] -34.8%

CC(C)CCOC(=O)C1C(=O)CC(c2ccccc2)C1c1ccccc1 (stereo unspecified)
inactive: [1] 11.1% | [2] 3.5% | [3] -6.35% | [4] -0.15% | [5] 6% | [6] 6.25%

C=C1SC(=Nc2c(C)cccc2Cl)N(C(=O)c2sc3ccccc3c2Cl)C12CCCCC2
inactive: [1] 8.05% | [2] -16% | [3] 2.3% | [4] 5.6% | [5] 8.85% | [6] 8.75%

Cc1c(S)cnc2ccccc12
inactive: [1] -0.55% | [2] -6.25% | [3] 1.7% | [4] -66.6% | [5] -14.8% | [6] 2.85%

O=CCCn1[nH]c(=O)ccc1=O
inactive: [1] 2.4% | [2] -4.65% | [3] 15.9% | [4] 20.2% | [5] 25.1% | [6] 12.9%

Cc1ccc(S(=O)(=O)OCC(c2ccc(Cl)cc2)c2ccccc2Cl)cc1 (stereo unspecified)
inactive: [1] 14.6% | [2] 1.9% | [3] 3.6% | [4] 11.4% | [5] -1.15% | [6] 1.85%

CCOC(O)C(F)(F)F (stereo unspecified)
inactive: [1] 9.2% | [2] -0.7% | [3] 10.6% | [4] 15.8% | [5] 0.45% | [6] 13.2%

COc1ccc2nccc(NCCCN3CCN(CCCNc4ccnc5ccc(OC)cc45)CC3)c2c1
inactive: [1] 15.8% | [2] 1% | [3] 32.8% | [4] -6.2% | [5] 48.5% | [6] -26.9%

C=C(C)CS(=O)(=O)Cc1ccccc1
inactive: [1] 14.6% | [2] -10.1% | [3] -1.8% | [4] -40.9% | [5] -4.55% | [6] 7.6%

CC1(C)CC[C@]2(C(=O)O)CC[C@]3(C)C(=CC[C@@H]4[C@@]5(C)CC[C@@H]6OC(C)(C)OC[C@@]6(C)[C@@H]5CC[C@]43C)[C@H]2C1
inactive: [1] 3.7% | [2] 10.8% | [3] -19.9% | [4] -5.1% | [5] -8.65% | [6] -62.6%

COc1ccccc1C/C(=N/O)c1ccccc1OC
inactive: [1] 3.65% | [2] -2.8% | [3] 14.1% | [4] 15.6% | [5] -3.8% | [6] 4.35%

CCCCCCNC(CC(N)=O)C(=O)O (stereo unspecified)
inactive: [1] -13.2% | [2] 3.85% | [3] 11.3% | [4] 2.45% | [5] -12.8% | [6] -26.2%

CC(O)c1ccc(N=NN(C)C)cc1 (stereo unspecified)
inactive: [1] -2.5% | [2] 2.75% | [3] -3.15% | [4] -1.55% | [5] 0% | [6] 21.2%

C/C=C/C1OCCC(C)O1 (stereo unspecified)
inactive: [1] 41.3% | [2] -12% | [3] 9.1% | [4] 21.1% | [5] 4.95% | [6] 11%

CC1(C)[C@@H]2CC[C@]1(C)[C@H](OC(=O)/C=C/c1ccccc1)C2
inactive: [1] 1.9% | [2] -39.8% | [3] -11.4% | [4] 8.5% | [5] -16% | [6] -1.5%

CCCCCCCC/C(C=O)=C\c1ccc(C)cc1
inactive: [1] 53% | [2] 33.8% | [3] 55% | [4] 51.7% | [5] 66% | [6] 62.6%

CC1=COC(=O)c2ccccc2N1
inactive: [1] 15.3% | [2] 1.65% | [3] -7.1% | [4] 14.6% | [5] 6.05% | [6] 6%

CCCCCCCCCCCCCCCCSC(=N)N
inactive: [1] 25.2% | [2] 21.2% | [3] 55.8% | [4] 14.1% | [5] 40% | [6] 38%

COc1cc(/C=C/Cc2cc3c(cc2OCCO)OCO3)cc(OC)c1OC
inactive: [1] -1.05% | [2] 0.3% | [3] 7.6% | [4] -11.7% | [5] -4.65% | [6] 19.6%

Cc1cccc(-c2nnc(-c3cccc4ccccc34)o2)c1
inactive: [1] 8.8% | [2] -28.8% | [3] 43.8% | [4] 14.3% | [5] 26.5% | [6] 13.4%
